# HT1080-NT tox: kills 2HG-producing HT-1080-NT fibrosarcoma cells. HT-1080-NT fibrosarcoma viability, CellTiter-Glo ATP luminescence, 48 h. Potency, µM (top dose mostly 46.1 µM), for the others: top-dose activity, negative = less viability, actives largely listed as cytotoxic. hit rate 1.6% among 360,000;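 further: NT is the 2HG producing partner of a matched IDH1 knockdown line; potency means the concentration at half of the fitted maximal effect; 0% = DMSO-treated cells and -100% = media-only wells without cells; nearly all actives have a fitted effect of over 55% in size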
#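 Compounds were tested in concentration-response format on HT-1080-NT cells for 48 hours at 37 degrees C. Cell viability came from CellTiter-Glo luminescence; curves were classified by r2, response magnitude and activity.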
# HT1080 IDH1KD tx: kills HT-1080 cells with IDH1 knockdown | HT-1080 IDH1 knockdown viability, ATP luminescence, 48 h | AID 686971 | hit rate 2% among 360,000 | Potency, µM (series often up to 46.1 µM), without a hit: at the highest dose activity, negative = toxicity, most hits filed as cytotoxic;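 further: potency means the concentration at half of the fitted maximal effect; 0% = DMSO wells and -100% = cell-free medium wells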
#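 Cytotoxicity counter-line: IDH1KD HT-1080, 48 h, CellTiter-Glo. Curves classed by r2, magnitude and activity.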
# TDP1 cell CPT: DT40-hTDP1 cell growth loss with CPT. chicken DT40 Tdp1-/-;hTDP1 cells + 20 nM CPT, ATP luminescence, 48 h. Potency, µM (series often up to 46.2 µM), without a hit: at the top dose activity change, negative = growth inhibition, hits mostly inhibitors. hit rate 12% among 420,000. AID 686979; further: potency means the concentration at half of the fitted maximal effect; nearly all actives have a fitted effect of over 55% in size
#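 Chicken DT40 Tdp1-/- cells complemented with human TDP1, 400 cells/well, exposed to compounds plus 20 nM camptothecin for at least 48 h at 37 C; viability read as ATP content by CellTiter-Glo luminescence.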
# IL1B secr inh: blocks inflammasome-driven IL-1 beta release; THP-1 LPS/ATP IL-1B secretion, AlphaLISA, 16 h; stronger effect = lower value; activity change, % at 57.5 µM; hit rate 4.7% among 360,000; AID 743279; in the data active means activity change below about -50%; inconclusive means mostly about -30% to -49%
#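 THP-1 cells pretreated 1 hr with compounds (up to 57.5 uM final), then stimulated with LPS (250 ng/mL final) plus ATP (1.25 mM final); secreted IL-1B measured by AlphaLISA after 16 hr, decreased signal indicating inhibition.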
# DT40 TDP1 no CPT: qHTS for Inhibitors of human tyrosyl-DNA phosphodiesterase 1 (TDP1): qHTS in cells in absence of CPT. Potency, µM (doses to about 46.2 µM), for the others: at the highest dose activity change, negative = growth inhibition, usual class: inhibitors. DT40 Tdp1-/- hTDP1 cells, no CPT, ATP luminescence, 48 h. hit rate 15% among 420,000. AID 686978, 2013; further: potency means the concentration at half of the fitted maximal effect; nearly all actives have a fitted effect of over 55% in size
#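 Cells were dispensed at 400 per well, compounds added by pin tool, plates incubated ≥48 hr at 37 °C, then CellTiter-Glo added for 30 min at room temperature before luminescence reading. Line: DT40 Tdp1-/- complemented with hTDP1; camptothecin omitted.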
# An asterisk follows results filed as active; i = inactive; ? = inconclusive; / = no result shown; [ ] = another dose, or the depositor's remark. Rows were chosen to be rich in hits. Some 19% of all compounds tested hit in one or more screens of this group. Unless noted, the call rests on the fitted dose curve; in most records, active means well fitted curve in the direction sought with a large enough effect; inconclusive means small, poorly fitted or top-dose-only effect, or another doubt; inactive means no such curve, though single readings can be large; an effect the other way counts as inactive or inconclusive. Unless noted, on the % scale 0 is the no-effect control and ±100 the full control effect.
SMILES,HT1080-NT tox,HT1080 IDH1KD tx,TDP1 cell CPT,IL1B secr inh,DT40 TDP1 no CPT
CC(C)Sc1nc2ccccc2n1CC(=O)O,5.5%,13.1%,1.5%,-10.8,-4.0%
COC(=O)c1ccc(NC(=O)COc2ccc(N(C)S(=O)(=O)c3ccc(C)cc3)cc2)cc1,2.2%,-1.2%,16.4µM*,7.0,?
CCOc1ccccc1N(C)C(=O)C1CCN(S(=O)(=O)c2cccc3nonc23)CC1,2.3%,5.1%,?,-0.6,13µM*
COCCNc1nc(NCc2cccs2)nc2ccsc12,18.6%,15.1%,?,-90.0*,25.9µM*
CC1Cc2nc(SCC(=O)Nc3ccc4c(c3)OCO4)n(Cc3ccccc3)c(=O)c2S1 (configuration not stated),1.0%,-2.3%,16.4µM*,-19.4,?
Cc1ccc(NC(=O)Cn2c(=O)n(CC3CCCO3)c(=O)c3ccccc32)cc1 (configuration not stated),/,/,-26.4%,/,-24.2%
N#Cc1ccccc1NC(=O)c1ccc2c(c1)OCCO2,-2.1%,-2.9%,-6.2%,-3.6,-17.1%
COc1ccc(CCC(=O)N/N=C/c2ccc3c(c2)OCO3)cc1,-24.2%,-17.2%,3.8%,5.2,-6.2%
Cc1ccc(/C(O)=C2/C(=O)C(=O)N(CCN3CCOCC3)C2c2cccs2)cc1 (configuration not stated),10.4%,5.8%,?,27.6,3.8%
C/C(=N\NC(=O)C1CC1)c1ccccc1O,15.0%,7.0%,1.0%,0.8,-21.9%
CCC(C(=O)NCc1ccccc1)n1c(-c2ccc3c(c2)CCO3)nc2ccccc21 (configuration not stated),-4.8%,-2.4%,14.6µM*,-10.2,?
Cc1ccc2nc(SCc3nc4cc(Cl)ccc4c(=O)[nH]3)[nH]c2c1,-11.5%,-3.1%,-9.0%,7.1,?
N#C/C(=C\c1ccncc1)c1ccccn1,?,?,1.4%,-100.0*,?
O=C(CN1C(=O)CC(c2ccccc2)=Nc2ccccc21)Nc1ccc(Br)cc1,/,/,?,/,20.6µM*
Nc1nc(SCC(=O)N2CCCC2)[nH]c(=O)c1-c1ccccc1,23.0%,21.1%,?,15.5,25.9µM*
CCOC(=O)c1c(Nc2cccc(C)c2)nnc(-c2ccccc2)c1-c1ccccc1,/,/,?,/,16.4µM*
COc1cc2c(cc1OC)C(COc1ccccc1OC)N(C(=O)c1ccccc1OC)CC2 (configuration not stated),/,/,?,/,18.4µM*
Oc1ccc(Cl)cc1CNc1cnc2ccccc2c1,-23.7%,?,?,-10.5,29.1µM*
O=c1[nH]c2ccc(S(=O)(=O)N3CCN(c4ccc(F)cc4)CC3)cc2o1,4.9%,1.6%,1.8%,30.4,42.3%
CN(c1ccccc1C(=O)O)S(=O)(=O)c1ccc2[nH]c(=O)oc2c1,/,/,-3.4%,/,-5.3%
Cc1cccc(N2CCN(C(=O)Cn3ncc4c3-c3cc(C)ccc3OC4)CC2C)c1 (configuration not stated),/,/,23.1µM*,/,23.1µM*
O=C(NC1CC1)C1=C[C@H](c2ccc(C(F)(F)F)cc2)C[C@H](OCc2ccc(CO)cc2)O1,6.0%,-6.2%,-20.0%,-13.9,-25.7%
CCOc1ccc(NC(=O)Nc2ccccc2SC)cc1,-22.3%,-23.5%,?,?,23.1µM*
CC(=O)Nc1cc(-c2cccc(N)c2)cn2c(-c3ccc(C(C)=O)cc3)cnc12,?,?,?,7.8,10.3µM*
COc1cc(-c2ccc(C)cc2)cc2c1OCCN(C(=O)CCn1ccc(C)n1)C2,/,/,-0.5%[9.04 µM],/,?
SMILES,HT1080-NT tox,HT1080 IDH1KD tx,TDP1 cell CPT,IL1B secr inh,DT40 TDP1 no CPT
CCCCCCNC1=NCCS1,-5.8%,-4.5%,-4.8%,9.3,0.9%
O=C(O)CCSCC(=O)c1ccc2c(c1)OCCO2,-5.4%,-2.0%,-21.5%,35.9,-20.4%
CCCCSc1nnc(-c2ccc(C)cc2)c2ccccc12,0.0%,0.3%,20.6µM*,6.2,18.4µM*
O=C(NNS(=O)(=O)c1ccc(Cl)cc1)c1cccc(S(=O)(=O)N2CCOCC2)c1,0.0%,8.1%,-5.4%,-0.9,-19.4%
O=C(OCCN1C(=O)c2ccccc2C1=O)c1cc(S(=O)(=O)N2CCOCC2)ccc1Cl,0.5%,-0.7%,8.9%,-16.7,3.1%
O=C(c1cc2ccccc2oc1=O)N(Cc1cccs1)Cc1cccs1,-15.4%,-7.3%,?,-27.0,23.1µM*
Cc1ccc(-c2nc(-c3cc4cccc(OCc5cccc(C)c5)c4oc3=O)no2)cc1,/,/,?,/,9.2µM*
COc1ccc(NC(=O)c2c(NC(=O)C(F)(F)F)sc3c2CCCCC3)cc1,/,/,?,/,18.4µM*
CSc1cc(C)n(-c2ccccc2)c(=S)c1C(C)=O,5.0%,3.5%,7.2%,10.1,-8.6%
Cc1ccc(/C=C/c2onc(C)c2S(=O)(=O)N2CCC(C(=O)NC(C)(C)C)CC2)cc1,-6.9%,1.1%,?,11.7,?
